Here are results for six targets from the supplement of paper PMC10849652.

Of roughly 8,800 targets only a part is listed; those with a hit were picked by preference. About 0.5% of all pairs of compound and target were hits. Unmarked numbers belong to inactive results.

Assay in all cases: log2 fold change, soluble protein after heating vs DMSO (PISA); higher = thermal stabilisation; K562 lysate, 10 uM; active = over 0.2 and 3.5 SD of the protein, either way, in both replicates (recomputed)
Compound in one experiment: CS(=O)(=O)CCNCc1ccc(-c2ccc3ncnc(Nc4ccc(OCc5cccc(F)c5)c(Cl)c4)c3c2)o1 [lapatinib]
Summed up:
(§1)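 Quantification was by TMTpro 16plex LC-MS/MS with equalised channel sums, applied to the supernatant after 21,000xg for 90 min. Samples were crude K562 extract at 1 mg/mL protein in PBS pH 7.4 with 1 mM MgCl2, treated with 10 μM compound for 30 min, heated for 3 min across 48°C-58°C, pooled and brought to 0.5% NP-40 at 4°C. Values are log-two fold changes in thermal stability relative to solvent controls, from duplicates.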

Compound in another experiment: CS(=O)(=O)N1CCN(Cc2cc3nc(-c4cccc5[nH]ncc45)nc(N4CCOCC4)c3s2)CC1 [pictilisib]
Summed up:
as §1

Compound in the next experiment: C[C@@H](Oc1cc(-c2cnn(C3CCNCC3)c2)cnc1N)c1c(Cl)ccc(F)c1Cl [crizotinib]
Summed up: as §1

Compound in experiment [1]: C[C@H](C1=CC=C(C=C1)C(=O)NC2=C3C=CNC3=NC=C2)N
Summed up: as §1

Compound in the next experiment: C[C@H](Nc1ncnc2nc[nH]c12)c1cc2cccc(Cl)c2c(=O)n1-c1ccccc1 [duvelisib]
Summed up:
as §1

Compound in the next experiment: Cc1cc(Nc2cc(CN3CCOCC3)c3nc(C)c(Cc4ccc(Cl)cc4F)n3n2)n[nH]1 [gandotinib]
Summed up:
as §1

Compound in another experiment: Cc1ccc(-n2nc(C(C)(C)C)cc2NC(=O)Nc2ccc(OCCN3CCOCC3)c3ccccc23)cc1 [doramapimod]
Summed up: as §1

Compound in another experiment: Cc1ccc(NC(=O)c2ccc(CN3CC[C@H](N(C)C)C3)c(C(F)(F)F)c2)cc1Nc1nccc(-c2cncnc2)n1 [bafetinib]
Summed up:
as §1

Compound in experiment [2]: Cc1cccc(CC(=O)N2CCc3c2ccc(-c2cn(C)c4ncnc(N)c24)c3F)n1
Summed up:
as §1

Compound in a further experiment: Cc1cn(-c2cc(NC(=O)c3ccc(C)c(Nc4nccc(-c5cccnc5)n4)c3)cc(C(F)(F)F)c2)cn1 [nilotinib]
Summed up:
as §1

Compound in experiment [3]: Cc1nc(Nc2n[nH]c3c2CN(C(=O)N[C@H](CN(C)C)c2ccccc2)C3(C)C)c2sccc2n1
Summed up:
as §1

Compound in a further experiment: Cc1nc(Nc2ncc(C(=O)Nc3c(C)cccc3Cl)s2)cc(N2CCN(CCO)CC2)n1 [dasatinib]
Summed up:
as §1

Compound in experiment [4]: Cc1ncc(-c2ccnc(Nc3ccc(S(C)(=O)=O)cc3)n2)n1C(C)C
Summed up:
as §1

Compound in experiment [5]: Cn1cc(-c2ccc3c(c2)CCN3C(=O)Cc2cccc(C(F)(F)F)c2)c2c(N)ncnc21
Summed up:
as §1

Compound in a further experiment: Cn1cc(CNCC2CCN(c3ncc(C(=O)NO)cn3)CC2)c2ccccc21 [quisinostat]
Summed up:
as §1

Compound in another experiment: Cn1cncc1[C@@](N)(c1ccc(Cl)cc1)c1ccc2c(c1)c(-c1cccc(Cl)c1)cc(=O)n2C [tipifarnib]
Summed up: as §1

Compound in experiment [6]: NC(=O)Nc1cc(-c2cccc(F)c2)sc1C(=O)N[C@H]1CCCNC1
Summed up:
as §1

Compound in experiment [7]: NC(=O)c1cnc(N[C@@H]2CCCC[C@@H]2N)nc1Nc1cccc(-n2nccn2)c1
Summed up: as §1

Compound in experiment [8]: NC1(c2ccc(-c3nc4ccn5c(=O)[nH]nc5c4cc3-c3ccccc3)cc2)CCC1
Summed up:
as §1

Compound in another experiment: Cc1cc(Nc2cc(N3CCN(C)CC3)nc(Sc3ccc(NC(=O)C4CC4)cc3)n2)n[nH]1 [tozasertib]
Summed up:
as §1

UniProt Q9BTA9, sequence (Q9BTA9 whole entry, looked up): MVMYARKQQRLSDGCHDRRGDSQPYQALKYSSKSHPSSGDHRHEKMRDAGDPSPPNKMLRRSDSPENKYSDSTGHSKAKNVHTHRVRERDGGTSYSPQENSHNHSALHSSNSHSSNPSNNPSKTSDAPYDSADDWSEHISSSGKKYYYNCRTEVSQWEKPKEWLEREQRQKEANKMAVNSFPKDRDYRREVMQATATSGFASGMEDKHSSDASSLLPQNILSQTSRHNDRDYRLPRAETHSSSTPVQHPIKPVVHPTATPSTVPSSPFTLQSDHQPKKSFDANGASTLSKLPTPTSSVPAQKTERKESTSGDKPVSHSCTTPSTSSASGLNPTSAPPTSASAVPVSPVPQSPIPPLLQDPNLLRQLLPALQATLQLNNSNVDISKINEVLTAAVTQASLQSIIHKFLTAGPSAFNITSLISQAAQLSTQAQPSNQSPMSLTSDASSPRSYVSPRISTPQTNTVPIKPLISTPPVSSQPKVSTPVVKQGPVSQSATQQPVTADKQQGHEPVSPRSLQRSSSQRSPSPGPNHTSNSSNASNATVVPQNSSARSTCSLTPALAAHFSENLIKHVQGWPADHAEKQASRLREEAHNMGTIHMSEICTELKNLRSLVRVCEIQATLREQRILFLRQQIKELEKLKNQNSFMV
UniProt Q96IR2, sequence (Q96IR2 whole entry, looked up): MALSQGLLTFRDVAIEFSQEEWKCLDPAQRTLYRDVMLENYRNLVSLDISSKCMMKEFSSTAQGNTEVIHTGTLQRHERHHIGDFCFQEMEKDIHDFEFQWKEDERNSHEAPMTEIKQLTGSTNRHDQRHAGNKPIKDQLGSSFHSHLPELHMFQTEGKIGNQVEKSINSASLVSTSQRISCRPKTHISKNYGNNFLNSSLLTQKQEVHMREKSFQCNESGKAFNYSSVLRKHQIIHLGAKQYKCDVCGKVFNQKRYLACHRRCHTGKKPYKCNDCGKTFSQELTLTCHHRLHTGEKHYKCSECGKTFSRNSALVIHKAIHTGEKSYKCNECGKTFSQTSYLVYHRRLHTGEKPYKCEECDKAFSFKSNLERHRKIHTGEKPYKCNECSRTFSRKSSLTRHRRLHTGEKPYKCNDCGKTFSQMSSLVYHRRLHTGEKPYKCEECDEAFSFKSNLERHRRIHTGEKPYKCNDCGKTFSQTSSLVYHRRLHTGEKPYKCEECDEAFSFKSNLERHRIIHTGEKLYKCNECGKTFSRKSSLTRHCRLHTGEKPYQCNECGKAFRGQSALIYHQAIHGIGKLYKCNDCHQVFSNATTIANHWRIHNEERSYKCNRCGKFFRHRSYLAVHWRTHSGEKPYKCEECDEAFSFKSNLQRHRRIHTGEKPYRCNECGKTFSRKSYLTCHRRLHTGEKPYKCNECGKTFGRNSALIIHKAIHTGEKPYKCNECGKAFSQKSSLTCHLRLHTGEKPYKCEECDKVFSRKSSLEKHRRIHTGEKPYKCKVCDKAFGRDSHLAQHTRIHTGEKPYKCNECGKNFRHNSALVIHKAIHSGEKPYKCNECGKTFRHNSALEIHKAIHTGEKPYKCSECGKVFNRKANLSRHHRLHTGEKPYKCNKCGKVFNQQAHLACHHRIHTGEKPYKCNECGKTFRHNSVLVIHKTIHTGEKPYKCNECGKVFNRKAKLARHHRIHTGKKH
UniProt Q15906, sequence (Q15906 whole entry, looked up): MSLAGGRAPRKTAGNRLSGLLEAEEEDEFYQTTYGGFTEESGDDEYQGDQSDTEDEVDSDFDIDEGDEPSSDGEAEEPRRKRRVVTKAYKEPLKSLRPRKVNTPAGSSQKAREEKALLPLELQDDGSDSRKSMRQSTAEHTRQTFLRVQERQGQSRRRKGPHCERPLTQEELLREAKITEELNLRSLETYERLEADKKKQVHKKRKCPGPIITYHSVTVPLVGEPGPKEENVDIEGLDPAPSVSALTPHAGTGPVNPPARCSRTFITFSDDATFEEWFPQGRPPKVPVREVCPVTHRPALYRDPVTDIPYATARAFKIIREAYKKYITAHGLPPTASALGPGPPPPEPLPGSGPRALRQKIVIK
UniProt Q15072, sequence (Q15072 whole entry, looked up): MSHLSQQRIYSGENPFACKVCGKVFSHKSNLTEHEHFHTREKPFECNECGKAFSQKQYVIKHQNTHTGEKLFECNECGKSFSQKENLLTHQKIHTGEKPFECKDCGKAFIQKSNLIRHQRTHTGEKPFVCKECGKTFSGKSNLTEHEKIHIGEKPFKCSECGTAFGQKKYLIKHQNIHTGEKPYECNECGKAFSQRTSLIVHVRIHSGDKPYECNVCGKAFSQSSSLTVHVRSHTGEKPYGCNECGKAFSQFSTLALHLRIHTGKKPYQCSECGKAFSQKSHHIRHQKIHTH
UniProt P40337, sequence (P40337 whole entry, looked up): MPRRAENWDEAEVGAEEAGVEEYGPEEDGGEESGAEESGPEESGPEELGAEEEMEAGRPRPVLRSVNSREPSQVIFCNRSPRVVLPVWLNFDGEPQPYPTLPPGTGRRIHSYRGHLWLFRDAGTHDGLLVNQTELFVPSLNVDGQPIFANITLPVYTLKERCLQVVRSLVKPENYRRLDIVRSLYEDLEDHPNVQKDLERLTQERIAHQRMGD

For the target ZNF845 (UniProt Q96IR2), the log2 fold change was 0.012 with lapatinib; -0.013 with pictilisib; 0.018 with crizotinib; -0.069 in experiment [1]; -0.023 with duvelisib; 0.015 with gandotinib. Moreover, the log2 fold change with doramapimod is 0.16; with bafetinib it was -0.031; in [2] it was 0.017; with nilotinib, 0; in [3], 0.087; with dasatinib, -0.038. Besides, the log2 fold change was -0.053 in experiment [4]; 0.021 in experiment [5]; -0.033 with quisinostat; -0.006 with tipifarnib; 0.122 in experiment [6]; 0.016 in [7]. In addition, the log2 fold change in experiment [8] was 0.163.

Take UNC13A (UniProt Q9UPW8): the log2 fold change in experiment [1] is -1.52; in the experiment with gandotinib, 0.331; in experiment [2], 0.481; with nilotinib, 0.114; in [3], 0.046; in experiment [4] it was 0.165. Besides, the values for the log2 fold change (in the experiment with tipifarnib; in experiment [8]) were 0.064 and -0.048, respectively.

For VHL (UniProt P40337), the log2 fold change in the experiment with pictilisib was -0.003; with crizotinib, 0.017; in experiment [1], -0.538 (active); with duvelisib, 0.148; with gandotinib, -0.08; with tozasertib, 0. In addition, the log2 fold change in the experiment with doramapimod was -0.011; in the experiment with bafetinib it was 0.092; in experiment [2], -0.021; with nilotinib it was -0.01; in experiment [3], 0.04; with dasatinib it was 0. In addition, the log2 fold change in experiment [4] is -0.056; in experiment [5], 0.079; with quisinostat, -0.056; with tipifarnib it was 0.022; in experiment [6] it was 0.077; in experiment [8], 0.04.

As for WAC isoform 5 (UniProt Q9BTA9), the log2 fold change was 0.226 with duvelisib, -0.336 with dasatinib, 0.254 in [5] and -0.129 in experiment [8].

For VPS72 (UniProt Q15906), the log2 fold change in the experiment with lapatinib was 0.025; in the experiment with crizotinib it was 0.005; in experiment [1], -0.099; with duvelisib it was 0.001; in the experiment with gandotinib, 0.031; in the experiment with tozasertib, 0.059. Also, the log2 fold change in the experiment with doramapimod is -0.023; in experiment [2], 0.136; in the experiment with nilotinib, 0.029; in experiment [3] it was 0.032; with dasatinib, -0.054; in experiment [4] it was 0.05. The log2 fold change in experiment [5] was 0.073; in the experiment with quisinostat it was 0.005; in the experiment with tipifarnib, 0.088; in experiment [6], 0.05; in experiment [7], -0.03; in experiment [8], -0.036.

For ZNF146 (UniProt Q15072), the log2 fold change is -0.018 with duvelisib, -0.028 with dasatinib and 0.188 in experiment [5].
